# Source: PubChem BioAssay (NCI)
# Compounds without any hit were thinned out: in the full panel of roughly 83,000, 20% have a hit.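 Testing used 96-well plates and a 48-hour single-concentration exposure. Example: -40 means 40% of the starting cells died.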 A number with no mark means an inactive call. Active and inactive are the calls of the source. Rule for the calls: active = growth percent below 10; inactive = the rest.
# Assays:
# Assay in all cases: NCI-60 one-dose screen, 48 h (100 = growth as untreated, 0 = no growth, -100 = all killed)
# Details in all cases: 10 µM unless noted
# [1] = system: OVCAR-8 ovarian
# [2] = system: OVCAR-5 ovarian
# [3] = system: OVCAR-4 ovarian
# [4] = system: SK-OV-3 ovarian
# [5] = system: IGROV1 ovarian
# [6] = system: OVCAR-3 ovarian
# [7] = system: HS 578T breast
# [8] = system: NCI/ADR-RES ovarian
# [9] = system: T-47D breast
SMILES,growth [1],growth [2],growth [3],growth [4],growth [5],growth [6],growth [7],growth [8],growth [9]
CS(=O)(=O)c1ccc(-c2nc3ccccn3c2-c2nc3ccc([N+](=O)[O-])cc3[nH]2)cc1,94.5%,97.8%,93.2%,107%,81%,110%,99.7%,92.2%,91.2%
COC(=O)C(Cc1ccccc1)NS(=O)(=O)/N=C1\NC(=O)NC1=C(Cl)Cl (stereo not given),102%,115%,112%,108%,101%,110%,100%,106%,68.4%
COc1cc(/C=C/C(=O)c2cc(OC)c(OC)c(OC)c2)ccc1OCc1ccccc1,16.8%,47%,41.2%,88.1%,35.3%,26%,88.9%,14.4%,41.8%
O=C(N/N=C/c1ccc(Br)s1)c1[nH]c2ccc(Br)cc2c1-c1ccccc1,2.61% (active),52%,71.1%,40.6%,18.1%,9.72% (active),23.6%,16.6%,75.7%
CS(=O)(=O)c1ccc(-c2nc3ccccn3c2C=Nc2ccc(Cl)cc2)cc1,86.3%,83.6%,88.2%,,78.4%,,104%,62.3%,65.4%
Cn1ccnc1C(=O)/C=C/c1ccc(NC(=O)Nc2ccc(F)cc2)cc1,15.8%,57.7%,76.2%,52.8%,43.1%,56.5%,17.6%,43.8%,42.8%
CS(=O)(=O)c1ccc(-c2nc3ccccn3c2/C=N/Nc2nc(-c3ccc(Br)cc3)cs2)cc1,99.1%,110%,107%,140%,111%,139%,112%,107%,94%
c1ccc2c(NCCCn3ccnc3)c3oc4ccccc4c3nc2c1,,1.5% (active),-10.6% (active),16.5%,-6.93% (active),5.25% (active),19.7%,2.5% (active),17%
CN(C)c1ccc(/C=C2\Cc3c(F)ccc(Br)c3C2=O)cc1,,107%,35.9%,97.7%,56.5%,101%,92.2%,91%,54.2%
CN(C)CCCNc1c2ccc(Cl)cc2nc2c1oc1ccccc12,-17.9% (active),1.91% (active),8.04% (active),42%,-13% (active),31%,37%,2.84% (active),46.3%
C#Cc1nc(C2=C(C)C(O)CC2)cs1 (stereo not given),,120%,115%,89%,5.36% (active),120%,104%,35.9%,92%
Clc1ccc(-c2cn3cc(Cc4ccc(Cl)c(Cl)c4)sc3n2)cc1,75.5%,83.6%,56.1%,106%,62.5%,97.5%,94.1%,88.9%,50.4%
CN(C)CCCNc1c2ccccc2nc2c1oc1ccc(Cl)cc12,25.4%,51.6%,50.6%,57.6%,25.8%,63.5%,47.7%,22%,63.7%
CS(=O)(=O)Nc1ccc(-c2nn(-c3ccc(S(C)(=O)=O)cc3)cc2/C=C/C(=O)c2ccc(NC(=O)CO[N+](=O)[O-])cc2)cc1,,103%,106%,99.7%,105%,116%,122%,97.3%,102%
C#Cc1nc(C2=C(C)C(=O)/C(=N/OC(C)=O)C2)cs1,78.3%,99.4%,89.9%,,-37.2% (active),111%,90.7%,1.61% (active),79.9%
N#Cc1nc(-c2ccccc2)oc1N1CCC(CO)C1 (stereo not given),,93.2%,99%,,93.1%,104%,96.1%,106%,83%
